Experimental data as given in PubChem BioAssay AID1117362 (Southern Research Institute, 2015).
Among all 3,600 compounds or so, about 100 (2.8%) were called active.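 How the source made its calls: active means inhibition above 30% at one or more concentrations, seen consistently on every test date; inconclusive means results that disagree between repeat test dates; inactive means the rest.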 The list is a sample of the results.

Test: biotin-GST/anti-GST TR-FRET signal inhibitors, dose response, artefact control for Vif-APOBEC3G degradation inhibitor project, biochemical (AID 1117362);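 further: biotinylated GST protein used in place of GST-Vif 1-94 and biotin-A3G peptide; detects fluorescence quenchers or blockers of GST binding to anti-GST antibody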
Settings: TR-FRET counter screen; series mostly up to 100 µM

| SMILES | IC50 |
| --- | --- |
| C[c-]1[c-](C)[c-](C)[c-](C)[c-]1C.[Fe].c1cc2nccc(N3CCCC3)[c-]2c1 (stereo unspecified) | 28 µM (active) |
| CC(C)(C)OC(=O)N(Cc1ccccc1)Cc1cccc(OCc2cccc(NC(=O)c3ccccc3)c2)c1 | inactive |
| O=C1NC(=S)N/C1=C/c1ccc(-c2c(Br)cc([N+](=O)[O-])cc2Br)o1 | inactive |
| C/C(N)=C(/C#N)C(=O)CSc1nnc(NC(C)C)s1 | inactive |
| Cc1nc2cc(N=NC3=C(O)CCCC3=O)ccc2s1 | inactive |
| COC(=O)\C(C(C)=O)=C(/C=C/C=C/C=C/N(C)C)N(C)C | inactive |
| CCOC(=O)C1CCN(C(c2cccs2)c2sc3nc(C)nn3c2O)CC1 (stereo unspecified) | inactive |
| COCCCNC(=O)/C(C#N)=C/c1ccc(OCC(=O)O)c(OC)c1 | inactive |
| CCOC(=O)c1c(C)oc2c1c(C=NCc1ccccn1)c(O)c1ccccc12 | inactive |
| O=C(NCCc1c[nH]c2ccccc12)c1ccc(S(=O)(=O)NCc2ccco2)cc1 | inactive |
| CC(=O)C1=C(C)NC(C)=C(C(C)=O)C1c1cccs1 | inactive |
| Cc1ccc(-n2c(C)cc(C(=O)OCC(=O)N(CC(C)C)C3CCS(=O)(=O)C3)c2C)cc1 (stereo unspecified) | inactive |
| CCOC(=O)C1=C(C)N=C2SC(C(=O)OC)=CC(=O)N2C1c1cc(OC)c(OC)c(OC)c1 (stereo unspecified) | inactive |
| CNc1c(C(=O)O)ccc2c1C(=O)c1ccccc1C2=O | inactive |
| CCCCn1c(=NC(=O)c2cccnc2)c(C#N)cc2c(=O)n3cccc(C)c3nc21 | inactive |
| O=C(O)Cc1ccc(N=Nc2c(O)c(C(=O)O)cc3ccccc23)cc1 | inactive |
| Cc1nn(-c2ccccc2)c2sc(C(=O)N3CCc4ccccc4C3)cc12 | inactive |
| COc1ccc(Nc2ccc(OC)cc2)cc1 | inactive |
| O=C1C2C3CCCC3=C3CCCC3C2C(=O)N1c1ccccc1 (stereo unspecified) | inactive |
| Cc1noc(/C=C/c2ccco2)c1S(=O)(=O)N1CCC(C(=O)N2c3ccccc3CC2C)CC1 (stereo unspecified) | inactive |
| COC(=O)c1ccc(C)c(NC(=O)CCSc2ccccc2)c1 | inactive |
| COc1ccc(-c2ccc(C#N)c(SCC(=O)Nc3sc4c(c3C#N)CCC4)n2)cc1OC | inactive |
| COc1ccc(C2=CC(c3ccc(Cl)cc3)n3cnnc3N2)cc1OC (stereo unspecified) | inactive |
| CCOC(=O)c1cnn2c(N)c(C#N)nnc12 | inactive |
| O=C(COC(=O)c1c2c(nc3ccccc13)/C(=C\c1ccco1)CC2)NC1CCCC1 | inactive |
| COc1ccccc1NC(=O)CSc1nnc(Cc2cc(=O)[nH]c(=O)[nH]2)n1-c1ccccc1 | inactive |
